Screening data (PubChem)
SARS PLpro yeast: blocks SARS-CoV papain-like protease in a yeast assay; S. cerevisiae expressing SARS-CoV PLpro, growth rescue; 0.19% of 330,000 active; Potency, µM (titrated, usually from 32.9 µM), without a hit: at the top dose activity, positive = growth rescue, usual class: activators; calls by dose curve; further: potency means the concentration at half of the fitted maximal effect; 0% is about no effect; nearly all actives have a fitted effect of over 55% in size
Shiga toxin inh: inhibitors of Shiga toxin in Vero cells; Vero cells, Shiga toxin protein synthesis inhibition reporter; inhibition, % at 38.7 µM; 9.2% of 290,000 active; AID 2315; in the data active means inhibition mostly above about 28%, no sharp cut-off; inactive means mostly below about 43%; further: 0% is about no effect
Pf growth 96h: P. falciparum growth inhibition at 96 hour, primary screen for plastid delayed-death inhibitors. P. falciparum luciferase reporter growth, 96 h. Potency, µM (doses to about 28.7 µM), without a hit: top-dose activity change, negative = inhibition, hits mostly inhibitors. 6.9% of 320,000 active; further: potency means the concentration at half of the fitted maximal effect; on the % scale 0 is the no-effect control and ±100 the full control effect
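Erythrocytes infected with luciferase-expressing P. falciparum were dispensed at 2% hematocrit and 0.05% parasitemia (final), then incubated with compounds 96 hours at 37 C in 5% CO2. Luminescence after detection reagent addition reported growth.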
Pf growth 48h: P. falciparum growth inhibition at 48 hours (one generation); AID 504832; Potency, µM (doses to about 28.7 µM), inactives show at the top dose activity change, negative = inhibition, usual class: inhibitors; P. falciparum luciferase growth in erythrocytes, 48 h; 5.9% of 310,000 active; further: potency means the concentration at half of the fitted maximal effect; on the % scale 0 is the no-effect control and ±100 the full control effect
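Parasite viability was followed by luminescence of a genomically integrated firefly luciferase. Cultures held 0.1% parasitemia at 2% hematocrit (final), incubated under 5% CO2 at 37 C.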
Cycloheximide cs: counter-screen for Shiga toxin inhibitors: cycloheximide protein synthesis inhibition. cell reporter, cycloheximide protein synthesis inhibition counterscreen. max response, %. 12% of 300,000 active; in the data active means max response mostly above about 13%, no sharp cut-off; inactive means mostly below about 14%; further: read at 38.3 µM for the half of the compounds with a filed dose; 0% is about no effect
AMA1-RON2 inh: AMA1-RON2 (P. falciparum) interaction inhibition; AlphaScreen AMA1-biotinylated RON2 peptide binding; 0.2% of 360,000 active; Potency, µM (series often up to 58.2 µM), inactives show top-dose activity change, negative = inhibition, usual class: inhibitors;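 further: potency means the concentration at half of the fitted maximal effect; 0% = vehicle wells and -100% = peptide control; nearly all actives have a fitted effect of over 45% in size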
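AMA1 (3D7) with his tag at 25 nM final met compounds first, then biotinylated RON2 peptide at 25 nM; detection used donor plus acceptor beads, 10 µg/mL apiece, read by AlphaScreen after 30 min at room temperature.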
* hit, by the source's call; [ ] = dose if it differs, or a comment. Sampled rows, rich in hits. Any-hit rate of the full collection: about 19%. Unless noted, the call rests on the fitted dose curve; in most records, active means well fitted curve in the direction sought with a large enough effect; inconclusive means small, poorly fitted or top-dose-only effect, or another doubt; inactive means no such curve, though single readings can be large; an effect the other way counts as inactive or inconclusive.

How did Cc1nn(CC(=O)NCCc2ccc(Cl)cc2Cl)c(C)c1[N+](=O)[O-] do in these assays?
SARS PLpro yeast: 15%; Shiga toxin inh: -5; Pf growth 96h: inconclusive; Pf growth 48h: 12µM*; Cycloheximide cs: 1; AMA1-RON2 inh: -3%

How did COc1ccc2cc(-c3ccccc3)c(=O)oc2c1 do in these assays?
SARS PLpro yeast: -5%; Shiga toxin inh: 52*; Pf growth 96h: 254%; Pf growth 48h: 234%; Cycloheximide cs: 32*; AMA1-RON2 inh: 83%

Results for Brc1ccc(-c2csc(N/N=C/c3ccco3)n2)cc1 ?
SARS PLpro yeast: -9%; Shiga toxin inh: 71*; Pf growth 96h: inconclusive; Pf growth 48h: inconclusive; Cycloheximide cs: 40*; AMA1-RON2 inh: 60%

How did CC1CCCN(C2=C(NS(=O)(=O)c3ccc(Br)cc3)C(=O)c3ccccc3C2=O)C1 (stereo not drawn) do in these assays?
SARS PLpro yeast: -11%; Shiga toxin inh: 25; Pf growth 96h: 2%; Pf growth 48h: inconclusive; Cycloheximide cs: 4; AMA1-RON2 inh: inconclusive

Results for CC(C)(C)S(=O)N1Cc2cc(C(=O)Nc3ccc(-c4ccccc4)cc3)nc(-c3cccc(-c4cc5ccccc5o4)c3)c2[C@@H]1CCO (stereo partly drawn) ?
AMA1-RON2 inh: 6%

What do the screens show for `CCN(CC)C(=O)CN(c1cc2c(cc1OC)oc1ccccc12)S(=O)(=O)c1ccc(C)cc1`?
SARS PLpro yeast: 0%; Shiga toxin inh: -9; Pf growth 48h: 12µM*; Cycloheximide cs: 7; AMA1-RON2 inh: -14%

How did COc1ccc(CC(=O)Nc2ccc(/C(C)=N\NC(=O)c3ccc(Br)o3)cc2)cc1 do in these assays?
SARS PLpro yeast: -7%; Shiga toxin inh: 44*; Pf growth 96h: inconclusive; Pf growth 48h: -26%; Cycloheximide cs: 42*; AMA1-RON2 inh: 16%

Results for CC(C)Cn1c(N)c(C(=O)COC(=O)[C@@H]2CCCN2C(=O)c2cccs2)c(=O)n(C)c1=O ?
SARS PLpro yeast: -1%; Shiga toxin inh: -7; Pf growth 96h: 12%; Pf growth 48h: 0%; Cycloheximide cs: 4; AMA1-RON2 inh: 8%

How did O=C(NCCc1nc2ccccc2[nH]1)c1cc([N+](=O)[O-])cc([N+](=O)[O-])c1 do in these assays?
SARS PLpro yeast: 23%; Shiga toxin inh: -4; Pf growth 96h: inconclusive; Pf growth 48h: 4.7µM*; Cycloheximide cs: -2; AMA1-RON2 inh: -3%

How did O=C(CCNC(=O)c1ccc(Br)cc1)NNC(=O)COc1ccccc1F do in these assays?
SARS PLpro yeast: -2%; AMA1-RON2 inh: 34%

Results for O=C(/C=C/c1ccc(OC2CSC2)cc1)c1ccc(Cl)cc1 ?
SARS PLpro yeast: 16%; Shiga toxin inh: -3; Pf growth 96h: 28%; Pf growth 48h: 13%; Cycloheximide cs: -6; AMA1-RON2 inh: -27%

How did CC(C)C(=O)N1CCN(c2ccccc2NC(=O)c2ccc([N+](=O)[O-])o2)CC1 do in these assays?
SARS PLpro yeast: -13%; Shiga toxin inh: 50*; Pf growth 96h: 18%; Pf growth 48h: 0%; Cycloheximide cs: 27*; AMA1-RON2 inh: -4%

Results for Clc1ccc2nc(COc3ccccc3)[nH]c2c1 ?
SARS PLpro yeast: -15%; Pf growth 96h: -4%; Pf growth 48h: 69%; Cycloheximide cs: 34*; AMA1-RON2 inh: 1%

How did CC(=O)Oc1ccccc1N1C(=O)c2ccc(C(=O)O)cc2C1=O do in these assays?
SARS PLpro yeast: -1%; Shiga toxin inh: 15; Pf growth 96h: 4%; Pf growth 48h: 11%; Cycloheximide cs: 2; AMA1-RON2 inh: -2%

How did O=C(CN(C(=O)c1cccc([N+](=O)[O-])c1)C1CCCCC1)Nc1ccc(Cl)c([N+](=O)[O-])c1 do in these assays?
SARS PLpro yeast: 12%; Shiga toxin inh: -4; Pf growth 96h: inconclusive; Pf growth 48h: 1.9µM*; Cycloheximide cs: -5; AMA1-RON2 inh: 9%

How did COc1ccc2cc(CCNC(=O)C(C)C)c(=O)[nH]c2c1 do in these assays?
SARS PLpro yeast: 1%; Shiga toxin inh: 12; Pf growth 96h: 2%; Pf growth 48h: 14%; Cycloheximide cs: 1; AMA1-RON2 inh: 0%

Results for O=C(Nc1cccc(Cl)c1)c1cccc(Oc2ccc([N+](=O)[O-])cc2Cl)c1 ?
SARS PLpro yeast: -17%; Shiga toxin inh: -9; Pf growth 96h: inconclusive; Pf growth 48h: inconclusive; Cycloheximide cs: -3; AMA1-RON2 inh: -14%

What do the screens show for `CCN(CC)S(=O)(=O)c1cc(C(=O)Nc2cc(C)[nH]n2)ccc1Cl`?
SARS PLpro yeast: -2%; Shiga toxin inh: 117*; Pf growth 96h: 68%; Cycloheximide cs: 67*; AMA1-RON2 inh: 42%

How did O=C(c1ccc(O)cc1)c1ccc(Cl)cc1 do in these assays?
SARS PLpro yeast: -4%; Shiga toxin inh: 36; Pf growth 96h: 38%; Pf growth 48h: 5%; Cycloheximide cs: 21*; AMA1-RON2 inh: -3%

How did COc1cc(/C=N/NC(=O)c2cccnc2)ccc1OCC(=O)Nc1c(C)cc(C)cc1C do in these assays?
SARS PLpro yeast: -13%; Shiga toxin inh: -5; Pf growth 96h: 1%; Pf growth 48h: -11%; Cycloheximide cs: -6; AMA1-RON2 inh: -25%

Results for Cc1ccc(C(=O)NCCOc2cccc(C)c2)cc1 ?
SARS PLpro yeast: 22%; Shiga toxin inh: 83*; Pf growth 96h: 8%; Pf growth 48h: 45%; Cycloheximide cs: 37*; AMA1-RON2 inh: -8%

How did O=C(/C(=C(\[O-])c1ccccc1)[n+]1ccc2ccccc2c1)c1ccccc1 do in these assays?
SARS PLpro yeast: 1%; Shiga toxin inh: active; Pf growth 96h: 13µM*; Pf growth 48h: inconclusive; Cycloheximide cs: 26*; AMA1-RON2 inh: 10%

What do the screens show for `CC(=O)N1CCOc2ccc(S(=O)(=O)N3CCC(C(=O)NCc4ccc(C)cc4)CC3)cc21`?
SARS PLpro yeast: 0%; Shiga toxin inh: 14; Pf growth 96h: 85%; Pf growth 48h: -14%; Cycloheximide cs: -3; AMA1-RON2 inh: 0%

What do the screens show for `C/C=C/c1ccc(OCC(=O)Nc2ccc(C(N)=O)cc2)c(OC)c1`?
SARS PLpro yeast: -2%; Shiga toxin inh: -6; Pf growth 96h: -20%; Pf growth 48h: -11%; Cycloheximide cs: 1; AMA1-RON2 inh: -5%

What do the screens show for `Cc1cccc(C(=O)NC(C(=O)Nc2nc(-c3ccccn3)cs2)C(C)C)c1` (stereo not drawn)?
SARS PLpro yeast: -1%; Shiga toxin inh: 5; Pf growth 96h: inconclusive; Pf growth 48h: 15µM*; Cycloheximide cs: -1; AMA1-RON2 inh: 82%

Results for Oc1c(Br)cc(Br)cc1C=Nc1ccc2c(c1)OCCO2 ?
SARS PLpro yeast: -2%; Shiga toxin inh: 50*; Pf growth 96h: 24%; Pf growth 48h: 66%; Cycloheximide cs: 32*; AMA1-RON2 inh: 69%

Results for COc1ccc(CN2CN=C(Nc3nc4ccccc4s3)NC2)cc1 ?
SARS PLpro yeast: -9%; Shiga toxin inh: -13; Pf growth 96h: 38%; Pf growth 48h: -3%; Cycloheximide cs: -4; AMA1-RON2 inh: -4%

How did CC(C)C1Cc2c(sc3ncnc(NN)c23)CO1 (stereo not drawn) do in these assays?
SARS PLpro yeast: -2%; Shiga toxin inh: 2; Pf growth 96h: inconclusive; Pf growth 48h: inconclusive; Cycloheximide cs: -5; AMA1-RON2 inh: 78%
